PubChem BioAssay (Tox21)
Values without a mark were called inactive. Inconclusive results are not listed. Entries that show only a call come without a potency. Calls of active or inactive are those of the source. Unless noted, the call rests on the fitted dose curve; in most records, active means well fitted curve in the direction sought with a large enough effect in the repeat runs; inconclusive means weak or mixed curves; inactive means no such curve, though single readings can be large; an effect the other way counts as inactive or inconclusive.

Legend:
[1] = A CellTox Green Cytotoxicity Assay to monitor cytotoxicity in HepG2 cells - 0 hour (AID 1224882); further: nearly all actives have a fitted effect of over 35% in size
How it was run: (§1)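 HepG2, 600 cells/well premixed w/ CellTox Green; 5 h settle, 37 C/5% CO2; pintool cpd add (DMSO); 37 C, 40 h; fluorescence read at 0, 8, 16, 24, 32, 40 h.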

[2] = A CellTox Green Cytotoxicity Assay to monitor cytotoxicity in HepG2 cells - 32 hour (AID 1224883); further: nearly all actives have a fitted effect of over 50% in size; further: potency means the concentration at half of the fitted maximal effect
How it was run: as §1

[3] = A CellTox Green Cytotoxicity Assay to monitor cytotoxicity in HEK293 cells - 8 hour (AID 1224884); further: nearly all actives have a fitted effect of over 35% in size
How it was run: (§2)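 Read-out: fluorescence of a cell-impermeant cyanine dye staining DNA of dead cells, proportional to cytotoxicity. HEK293, 600 cells/well with reagent, compound (23 nL DMSO) added after 5 h; reads at 0, 8, 16, 24, 32, 40 h.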

[4] = qHTS RealTime-Glo MT Cell Viability Assay in HEK293 cells - 24 hour (AID 1224886); further: nearly all actives have a fitted effect of over 50% in size; further: potency means the concentration at half of the fitted maximal effect
How it was run: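 Nonlytic real-time viability readout: viable cells convert prosubstrate to NanoLuc substrate, giving luminescence proportional to live cell number. HEK293, 600 cells/well, compound added after 5 h, continuous culture at 37 C.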

[5] = qHTS RealTime-Glo MT Cell Viability Assay in HEK293 cells - 8 hour (AID 1224887); further: nearly all actives have a fitted effect of over 50% in size; further: potency means the concentration at half of the fitted maximal effect
How it was run: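 Luminescence readout at each listed time point; HEK293, 600 cells/well, RealTime-Glo MT reagent added with cells; compounds pinned (23 nL in DMSO) after 5 h at 37 C; continuous culture at 37 C.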

[6] = A CellTox Green Cytotoxicity Assay to monitor cytotoxicity in HEK293 cells - 16 hour (AID 1224888); further: nearly all actives have a fitted effect of over 35% in size
How it was run: as §2

[7] = qHTS RealTime-Glo MT Cell Viability Assay in HepG2 cells - 0 hour (AID 1224889); further: nearly all actives have a fitted effect of over 50% in size
How it was run: (§3)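 Luminescence read-out: viable HepG2 cells reduce a prosubstrate to a NanoLuc substrate, giving a signal proportional to live cell number. Reads taken at 0, 8, 16, 24, 32 and 40 h of compound exposure at 37 C.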

[8] = A CellTox Green Cytotoxicity Assay to monitor cytotoxicity in HepG2 cells - 8 hour (AID 1224890); further: nearly all actives have a fitted effect of over 45% in size
How it was run: as §1

[9] = qHTS assay to identify small molecule antagonists of the estrogen receptor alpha (ER-alpha) signaling pathway using the BG1 cell line in the presence of 0.1 nM 17-beta-estradiol - cell viability counter screen (AID 1259241); further: nearly all actives have a fitted effect of over 40% in size; further: potency means the concentration at half of the fitted maximal effect
How it was run: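 Following 5 days in phenol red-free medium with charcoal-stripped serum, VM7Luc4E2 cells received test compounds alongside 0.1 nM 17beta-estradiol (final) at 37C for 22 hr. Live cells were then quantified via protease-substrate fluorescence.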

[10] = qHTS assay to identify small molecule antagonists of the androgen receptor (AR) signaling pathway using the MDA cell line in the presence of 0.5 nM R1881 - cell viability counter screen (AID 1259242); further: nearly all actives have a fitted effect of over 45% in size
How it was run: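 Live-cell protease fluorescence, CellTiter-Fluor, 30 min at 37C. Cells: MDA-kb2, 3,000/well, preincubated 5 hr. Compounds plus 0.5 nM R1881 final, 16 hr, 37C, 0% CO2.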

[11] = target: Estrogen receptor (Homo sapiens) (UniProt P03372); test: qHTS assay to identify small molecule antagonists of the estrogen receptor alpha (ER-alpha) signaling pathway using the BG1 cell line in the presence of 0.1 nM 17-beta-estradiol (AID 1259244); further: nearly all actives have a fitted effect of over 50% in size; further: potency means the concentration at half of the fitted maximal effect
How it was run: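 Luminescence after ONE-Glo (30 min, room temperature) measured ERE-luciferase activity in VM7Luc4E2 cells treated 22 h with compound and 0.1 nM final 17beta-estradiol as stimulator.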

[12] = qHTS assay to identify small molecule HDAC inhibitors (AID 1259364); further: potency means the concentration at half of the fitted maximal effect;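 further: wild-type HCT-116 cells with endogenous class I/II HDAC activity; nearly all actives have a fitted effect of over 45% in size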
How it was run: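 HCT-116 (wild type), 1,500 cells/well, overnight; compound 2 hr 37C 5% CO2; HDAC-Glo I/II reagent 30 min RT; luminescence readout.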

[13] = qHTS assay to identify small molecule HDAC inhibitors - cell viability counter screen (AID 1259365)
How it was run: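 HCT-116 wild-type, overnight attachment; 2hr drug exposure, 37C; CellTiter-Glo luminescent ATP readout after 30min RT.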

[14] = qHTS assay to identify small molecule agonists of the sonic hedgehog signaling (Shh) pathway - cell viability counter screen (AID 1259366); further: nearly all actives have a fitted effect of over 50% in size; further: potency means the concentration at half of the fitted maximal effect
How it was run: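 Compounds in DMSO were pin-transferred onto 3T3 Gli1-Luc cells that had settled 4hr; plates then stood 24hr at 37C and 5% CO2. One hour before the end, CellTiter-Fluor was added and fluorescence recorded.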

[15] = qHTS assay to identify small molecule antagonists of the sonic hedgehog signaling (Shh) pathway - cell viability counter screen (AID 1259367); further: nearly all actives have a fitted effect of over 55% in size; further: potency means the concentration at half of the fitted maximal effect
How it was run: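 Cytotoxicity was assessed in parallel with Shh reporter activity by measuring live-cell protease fluorescence (CellTiter-Fluor) in NIH/3T3 cells stably carrying Gli1-Luc, treated with compound under conditioned medium stimulation for 23 hr plus 1 hr reagent incubation.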

[16] = qHTS assay to identify small molecule agonists of the sonic hedgehog signaling (Shh) pathway (AID 1259368; calls by dose curve;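 further: NIH/3T3-derived 3T3Gli1-Luc cells carrying a stable Gli1-driven firefly luciferase reporter; series mostly up to about 92 µM; nearly all actives have a fitted effect of over 15% in size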)
How it was run: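 Read-out: firefly luciferase luminescence from a Gli1 response element reporter stably integrated in NIH/3T3-derived 3T3Gli1-Luc cells, measured 30 min at room temperature after reagent addition. Compound exposure lasted 24 hr at 37 C, 5% CO2.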

[17] = qHTS assay to identify small molecule antagonists of the sonic hedgehog signaling (Shh) pathway (AID 1259369; calls by dose curve; further: nearly all actives have a fitted effect of over 45% in size)
How it was run: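 Luminescence readout: firefly Luc under Gli1 response element in 3T3Gli1-Luc cells (NIH/3T3 clone). Antagonist mode, stimulation by conditioned medium; compound exposure 24hr at 37 C, 5% CO2.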

[18] = qHTS assay to identify small molecule phospholipidosis (PLD) inducers (AID 1259344; active means well fitted curve in the direction sought with a large enough effect; an effect the other way counts as inactive or inconclusive)
How it was run: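 Cells (HepG2, 900 per well) attach for 4 h, receive LipidTOX Red and compound together, incubate 24 h at 37 C, are fixed 30 min with paraformaldehyde/Hoechst, then imaged at one site per well.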

[19] = qHTS RealTime-Glo MT Cell Viability Assay in HepG2 cells - 16 hour (AID 1224885); further: nearly all actives have a fitted effect of over 50% in size
How it was run: as §3

[20] = target: Androgen receptor (Homo sapiens) (UniProt P10275); test: qHTS assay to identify small molecule antagonists of the androgen receptor (AR) signaling pathway using the MDA cell line in the presence of 0.5 nM R1881 (AID 1259243); further: nearly all actives have a fitted effect of over 50% in size
How it was run: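 MDA-kb2, MMTV-luc (AR/GR elements); 3,000 cells/well; cpd + 0.5 nM R1881 final; 16 hr 37C, 0% CO2; ONE-Glo 30 min RT; luminescence.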

Sequence of Estrogen receptor (Homo sapiens) (P03372 whole entry, looked up): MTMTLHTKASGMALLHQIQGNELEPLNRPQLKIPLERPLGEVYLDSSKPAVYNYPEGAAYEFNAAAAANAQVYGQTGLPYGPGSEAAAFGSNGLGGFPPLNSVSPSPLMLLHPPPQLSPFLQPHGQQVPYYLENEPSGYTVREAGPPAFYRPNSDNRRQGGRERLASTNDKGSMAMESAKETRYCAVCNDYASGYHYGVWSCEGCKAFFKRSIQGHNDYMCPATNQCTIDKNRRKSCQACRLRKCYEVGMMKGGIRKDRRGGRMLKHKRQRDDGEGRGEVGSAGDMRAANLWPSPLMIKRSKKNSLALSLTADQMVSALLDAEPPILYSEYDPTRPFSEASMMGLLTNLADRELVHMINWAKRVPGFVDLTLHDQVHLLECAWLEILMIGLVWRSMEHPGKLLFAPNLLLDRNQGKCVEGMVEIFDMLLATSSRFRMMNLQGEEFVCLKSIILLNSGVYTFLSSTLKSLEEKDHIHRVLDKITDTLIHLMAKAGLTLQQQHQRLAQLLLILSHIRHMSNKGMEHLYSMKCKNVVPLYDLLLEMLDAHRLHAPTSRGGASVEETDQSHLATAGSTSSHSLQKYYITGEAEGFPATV
Sequence of Androgen receptor (Homo sapiens) (P10275 whole entry, looked up): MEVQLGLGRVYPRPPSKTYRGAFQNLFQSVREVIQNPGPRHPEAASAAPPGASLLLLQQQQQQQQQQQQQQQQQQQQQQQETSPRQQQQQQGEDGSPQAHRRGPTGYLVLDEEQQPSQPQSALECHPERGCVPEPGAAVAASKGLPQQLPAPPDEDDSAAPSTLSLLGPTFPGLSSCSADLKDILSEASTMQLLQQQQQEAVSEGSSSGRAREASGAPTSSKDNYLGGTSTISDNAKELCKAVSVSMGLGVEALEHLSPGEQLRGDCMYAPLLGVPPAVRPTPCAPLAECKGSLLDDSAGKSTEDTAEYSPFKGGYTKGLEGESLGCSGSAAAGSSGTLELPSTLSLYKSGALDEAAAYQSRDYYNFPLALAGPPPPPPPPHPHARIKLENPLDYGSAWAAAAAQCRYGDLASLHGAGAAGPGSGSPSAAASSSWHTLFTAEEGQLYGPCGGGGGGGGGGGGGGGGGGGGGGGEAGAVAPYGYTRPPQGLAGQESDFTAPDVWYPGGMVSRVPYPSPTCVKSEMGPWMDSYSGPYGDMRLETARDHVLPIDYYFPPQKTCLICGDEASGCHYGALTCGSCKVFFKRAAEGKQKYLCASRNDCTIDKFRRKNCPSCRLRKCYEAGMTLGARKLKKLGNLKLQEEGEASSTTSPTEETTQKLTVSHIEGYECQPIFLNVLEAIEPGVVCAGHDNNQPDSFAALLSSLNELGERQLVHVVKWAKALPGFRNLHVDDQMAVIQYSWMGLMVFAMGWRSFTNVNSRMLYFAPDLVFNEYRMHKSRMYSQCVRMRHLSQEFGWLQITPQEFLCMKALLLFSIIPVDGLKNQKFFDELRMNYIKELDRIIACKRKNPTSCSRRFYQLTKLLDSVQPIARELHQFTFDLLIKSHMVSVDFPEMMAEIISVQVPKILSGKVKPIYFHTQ

Row | SMILES | Potency [1] | Potency [2] | Potency [3] | Potency [4] | Potency [5] | Potency [6] | Potency [7] | Potency [8] | Potency [9] | Potency [10] | Potency [11] | Potency [12] | outcome [13] | Potency [14] | Potency [15] | Potency [16] | Potency [17] | Potency [18] | outcome [19] | Potency [20]
1 | CCCCCCCCCCCC(=O)OCC | inactive | inactive | inactive | inactive | inactive | inactive | inactive | inactive | inactive | inactive | inactive | inactive | inactive | inactive | inactive | inactive | inactive | – | – | –
2 | Cc1ccc2ccccc2c1[N+](=O)[O-] | inactive | inactive | inactive | inactive | inactive | inactive | inactive | inactive | – | inactive | inactive | inactive | inactive | inactive | inactive | inactive | – | – | – | –
3 | CC(C)(C)c1cc(C=O)cc(C(C)(C)C)c1O | inactive | inactive | inactive | inactive | inactive | inactive | inactive | inactive | inactive | inactive | inactive | inactive | inactive | – | inactive | inactive | inactive | – | – | –
4 | CCCCCC1CCC(=O)O1 (stereo not drawn) | inactive | inactive | inactive | inactive | inactive | inactive | inactive | inactive | inactive | inactive | inactive | inactive | inactive | inactive | inactive | inactive | inactive | – | – | –
5 | CC(C)C[C@H](NC(=O)[C@H](Cc1ccccc1)NC(=O)c1cnccn1)B(O)O | inactive | 0.0239 µM (active) | inactive | 0.0756 µM (active) | inactive | inactive | inactive | inactive | 0.266 µM (active) | – | 0.0596 µM (active) | inactive | inactive | 1.06 µM (active) | 5.31 µM (active) | – | inactive | inactive | – | –
6 | O=C(Nc1ccc2c(c1)Cc1ccccc1-2)C(F)(F)F | inactive | inactive | inactive | – | inactive | inactive | inactive | inactive | – | inactive | – | – | inactive | – | inactive | inactive | inactive | – | inactive | –
7 | CCCc1nc(C)c2c(=O)[nH]c(-c3cc(S(=O)(=O)N4CCN(CC)CC4)ccc3OCC)nn12 | inactive | inactive | inactive | – | inactive | inactive | inactive | inactive | – | inactive | – | inactive | – | inactive | inactive | inactive | – | inactive | inactive | –
8 | O=C(O)CNc1ccccc1 | inactive | inactive | inactive | inactive | inactive | inactive | inactive | inactive | inactive | inactive | – | inactive | inactive | inactive | inactive | inactive | inactive | – | – | –
9 | CCOc1cc(OCC)c(C(C)=O)cc1OCC | inactive | inactive | inactive | 19.2 µM (active) | 19.2 µM (active) | inactive | inactive | inactive | – | inactive | inactive | inactive | inactive | 10.7 µM (active) | 8.48 µM (active) | inactive | – | – | – | –
10 | Clc1ccccc1-c1nc(-c2ccncc2)no1 | inactive | inactive | inactive | – | inactive | – | – | inactive | inactive | inactive | – | 2.66 µM (active) | inactive | inactive | inactive | – | inactive | inactive | inactive | –
11 | CCCC1CCCC(=O)O1 (stereo not drawn) | inactive | inactive | inactive | inactive | inactive | inactive | inactive | inactive | inactive | inactive | inactive | inactive | – | inactive | inactive | inactive | – | – | – | –
12 | Clc1cccc(C(c2ccc3nc[nH]c3c2)n2ccnc2)c1 (stereo not drawn) | inactive | inactive | inactive | – | 3.38 µM (active) | inactive | inactive | inactive | – | inactive | inactive | inactive | inactive | inactive | inactive | inactive | inactive | inactive | inactive | –
13 | CCCc1ccc(OC)cc1 | inactive | inactive | inactive | inactive | inactive | inactive | inactive | inactive | inactive | inactive | inactive | inactive | inactive | inactive | inactive | inactive | – | – | – | –
14 | O=C(O)c1ccc2cc(O)ccc2c1 | inactive | inactive | inactive | inactive | inactive | inactive | inactive | inactive | inactive | inactive | inactive | inactive | inactive | inactive | inactive | – | inactive | – | – | –
15 | S=c1[nH][nH]c(=S)s1 | inactive | inactive | inactive | – | inactive | inactive | inactive | inactive | inactive | inactive | inactive | inactive | – | inactive | inactive | inactive | inactive | – | inactive | –
16 | CCOc1ccc(NC(C)=O)cc1N | inactive | inactive | inactive | inactive | inactive | inactive | inactive | inactive | inactive | inactive | inactive | inactive | inactive | inactive | – | – | – | – | – | –
17 | O=C(O)c1c2ccccc2cc2ccccc12 | inactive | inactive | inactive | – | inactive | – | inactive | inactive | inactive | inactive | inactive | inactive | – | inactive | inactive | inactive | inactive | – | inactive | –
18 | O=S(=O)(O)c1cc(Cl)c(Cl)cc1Cl | – | – | – | – | – | – | – | – | – | – | – | – | – | – | – | – | – | – | – | inactive
